We go through 40 molecules from PubChem BioAssay (Tox21).

Records with an inconclusive call do not appear. A call without a number means that no potency is given here. Calls of active or inactive are those of the source. Calls follow the shape of the dose curve; as a rule, active = well fitted cell-killing curve with a large enough effect in the repeat runs; inconclusive = weak or mixed curves, or effect the other way; inactive = no such curve, though single readings can be large or run the other way.
Potency is read from the fitted curve at half-maximal effect.

This experiment is described as follows: qHTS assay to identify small molecule agonists of the farnesoid-X-receptor (FXR) signaling pathway - cell viability counter screen (AID 743218). Also: nearly all actives have a fitted effect of over 45% in size. Conditions: FXR-bla HEK293T viability, CellTiter-Glo luminescence, 16 h; series mostly up to 62.6 µM. The source says: U.S. Tox21 Program National Center for Advancing Translational Sciences [NCATS] NIH Chemical Genomics Center [NCGC] U.S. Environmental Protection Agency [EPA] National Institutes of Environmental Health Sciences [NIEHS] National Toxicology Program [NTP] U.S. Food and Drug Administration [FDA] Tox21 Assay Overview: The farnesoid-X-receptor (FXR), a nuclear hormone receptor, is highly expressed in liver, intestine, kidney and adrenal cortex. Natural ligands of FXR are the bile acids (Cholic acid, Chenodeoxy cholic acid etc). FXR is an important regulator of diverse metabolic pathways, including the bile acid homeostasis, lipid and glucose metabolisms. FXR regulates the expression of target genes by binding either as a monomer or as a heterodimer with the retinoid X receptor (RXR). Numerous studies have reported that FXR exerts protective function during cholestasis, diabetes, liver regeneration, and cancer. To identify compounds that activate FXR signaling, GeneBLAzer FXR-UAS-bla HEK 293T cell line (Invitrogen, Carlsbad, CA) containing a beta-lactamase reporter gene under the control of a UAS response element was used to screen the Tox21 10K compound library. The cytotoxicity of the Tox21 compound library against the FXR-bla cell line was tested in parallel by measuring the cell viability using CellTiter-Glo assay in the same wells.
Tox21 Assay Protocol Summary: FXR-bla cells were dispensed at 5000 cells/5uL/well in 1536-well black wall/clear bottom plates using a Multidrop Combi (Thermo Fisher Scientific, Waltham, MA) dispenser. After the assay plates were incubated at 37 C and 5% CO2 for 5 h, 23 nL of compounds dissolved in DMSO, positive controls or DMSO only was transferred to the assay plate by a Pintool station (Kalypsys, San Diego, CA). The assay plates were incubated at 37C for 16 h. After 1 uL of LiveBLAzerTM B/G FRET substrate was added using a Bioraptr Flying Reagent Dispenser (FRD) workstation (Beckman Coulter, Indianapolis, IN), the plates were incubated at room temperature for 2 h, and fluorescence intensity was measured by an Envision plate reader (PerkinElmer, Shelton, CT). For cell viability readout that measures cytotoxicity, 4uL/well of CellTiter-Glo reagent was added into the assay plates using a Bioraptr FRD. After 30 min incubation at room temperature, the luminescence intensity in the plates was measured using a ViewLux plate reader (PerkinElmer).
For `C=CC(=O)[O-].C=CC(=O)[O-].[Zn+2]`, the Potency entry is “inactive”. To `O=Cc1c2ccccc2c(Cl)c2ccccc12` belongs “inactive”; to `O=C1c2ccccc2C(=O)C1c1nc2ccccc2c(Br)c1O`, “inactive”. To `C[C@H]1C[C@H](O)c2ccsc2S1(=O)=O` belongs “inactive”; to `CN1CC(=O)N2[C@H](c3ccc4c(c3)OCO4)c3[nH]c4ccccc4c3C[C@@H]2C1=O`, “inactive”; to `O=C(O)CCc1nc(-c2ccccc2)c(-c2ccccc2)o1`, “inactive”. To `OC1(c2ccccc2)CCNCC1` belongs “inactive”; to `O=C(Cn1ccnc1[N+](=O)[O-])NCCO`, “inactive”; to `c1ccc(C[n+]2cccc3ccccc32)cc1`, “inactive”.

Regarding `O=C(CCCN1CC=C(n2c(=O)[nH]c3ccccc32)CC1)c1ccc(F)cc1`, the Potency entry is “inactive”. To `CC[C@]1(O)C[C@H]2CN(CCc3c([nH]c4ccccc34)[C@@](C(=O)OC)(c3cc4c(cc3OC)N(C=O)[C@H]3[C@@](O)(C(=O)OC)[C@H](OC(C)=O)[C@]5(CC)C=CCN6CC[C@]43[C@@H]65)C2)C1` belongs “inactive”; to `CCOC(C)=O`, “inactive”.

For `CC=C(Cl)Cl`, the Potency result is “inactive”. To `Clc1cc(Cl)nc(Cl)n1` belongs “inactive”. `CO/N=C(/C(=O)N[C@@H]1C(=O)N2C(C(=O)O)=C(COC(N)=O)CS[C@H]12)c1ccco1`: the Potency entry is “inactive”. To `CC(=O)NC1(c2cccc(F)c2)CCN(CC[C@@]2(c3ccc(Cl)c(Cl)c3)CN(c3ccccc3)C(=O)CO2)CC1` belongs 15.5 µM (active). To `O=c1[nH]c2ccc(Cl)cc2o1` belongs “inactive”; to `CCCCCC#CC(=O)OC`, “inactive”; to `C[C@H]1c2cccc(O)c2C(O)=C2C(=O)[C@]3(O)C(O)=C(C(N)=O)C(=O)[C@@H](N(C)C)[C@@H]3[C@@H](O)[C@@H]21`, “inactive”.

On to `C=CCc1ccccc1OCC(O)CNC(C)C` (stereo not given), for which the Potency result is “inactive”. To `CCOc1ccccc1O[C@H](c1ccccc1)[C@H]1CNCCO1` belongs “inactive”; to `CCCCC(CC)COP(=O)(O)O` (stereo not given), “inactive”; to `CCCCCCCCCCCCCCN(CCO)CCO`, 43.6 µM (active).

On to `CCC1(CO)COCOC1`, for which the Potency result was “inactive”. To `CC1=Nc2ccc3ccccc3c2C1(C)C` belongs “inactive”; to `CCCCCCC(C)(C)C(=O)O`, “inactive”; to `CCN(CC)CCNC(=O)COc1ccc(OC)cc1`, “inactive”. To `O=C1c2ccccc2C(=O)N1CCc1noc(-c2ccc(CN3CCCCCC3)s2)n1` belongs “inactive”; to `CC(CN(C)C)C(C)(O)Cc1ccc(Cl)cc1` (stereo not given), “inactive”. To `COC(=O)[C@H]1[C@H]2C[C@@H]3c4[nH]c5cc(OC)ccc5c4CCN3C[C@H]2C[C@@H](OC(=O)/C=C/c2ccc(O)c(OC)c2)[C@@H]1OC` belongs 8.41 µM (active); to `CCOC(=O)C1=C(C)NC(C)=C(C(=O)OC)C1c1cccc(Cl)c1Cl` (stereo not given), “inactive”; to `CC(=O)OCC[N+](C)(C)C`, “inactive”. As to `CC1CC(OC(=O)C(O)c2ccccc2)CC(C)(C)N1C` (stereo not given), the Potency entry was “inactive”.

As to `CCOC(=O)c1ccc(O)c(O)c1`, the Potency entry is “inactive”. Consider `COc1ccccc1N1CCN(CC(O)COc2cccc3ccccc23)CC1` (stereo not given), for which the Potency entry was “inactive”. `Oc1c(I)cc(I)c2cccnc12`: the Potency result is “inactive”.

Regarding `C=COCC(C)C`, the Potency result is “inactive”.

As for `CC(C)=CCC1C(=O)N(c2ccccc2)N(c2ccccc2)C1=O`, the Potency entry was “inactive”. To `CC(C)(C)CC(=O)OCC(=O)[C@@]1(O)CC[C@H]2[C@@H]3CCC4=CC(=O)C=C[C@]4(C)[C@H]3[C@@H](O)C[C@@]21C` belongs “inactive”; to `O=C1Cc2cc(Cl)ccc2N1`, “inactive”.
